Data published in PubChem BioAssay (Tox21).
A number with no mark means an inactive call. Results filed as inconclusive are left out. A call without a number means that no potency is given here. Active and inactive are the calls of the source. Unless noted, calls follow the shape of the full dose curve.

Key:
[1] = Nuclear factor erythroid 2-related factor 2/antioxidant responsive element (Nrf2/ARE) small molecule agonists: qHTS cell viability counter screen in human keratinocytes (AID 1919968; active = well fitted curve in the direction sought with a large enough effect in the repeat runs; an effect the other way counts as inactive or inconclusive; also: nearly all actives have a fitted effect of over 55% in size)
Procedure, shortened: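 Measured as CellTiter-Fluor fluorescence, this readout tracks cytotoxicity in the same wells as the ARE-luciferase screen. HaCaT reporter cells (1,500/well) received compounds after a 5 h pre-incubation and were exposed for 23 h.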

[2] = Nuclear factor erythroid 2-related factor 2/antioxidant responsive element (Nrf2/ARE) small molecule agonists: luciferase reporter gene qHTS assay in human keratinocytes (AID 1919969); also: nearly all actives have a fitted effect of over 35% in size; also: potency is read from the fitted curve at half-maximal effect
[3] = molecular target: Gonadotropin-releasing hormone receptor (Homo sapiens) (UniProt P30968); assay: Human gonadotropin-releasing hormone receptor (GnRHR) small molecule agonists, calcium flux assay in GnRHR-HEK293 cells (AID 1920063); also: nearly all actives have a fitted effect of over 35% in size
Chain of Gonadotropin-releasing hormone receptor (Homo sapiens) (P30968 whole entry, looked up): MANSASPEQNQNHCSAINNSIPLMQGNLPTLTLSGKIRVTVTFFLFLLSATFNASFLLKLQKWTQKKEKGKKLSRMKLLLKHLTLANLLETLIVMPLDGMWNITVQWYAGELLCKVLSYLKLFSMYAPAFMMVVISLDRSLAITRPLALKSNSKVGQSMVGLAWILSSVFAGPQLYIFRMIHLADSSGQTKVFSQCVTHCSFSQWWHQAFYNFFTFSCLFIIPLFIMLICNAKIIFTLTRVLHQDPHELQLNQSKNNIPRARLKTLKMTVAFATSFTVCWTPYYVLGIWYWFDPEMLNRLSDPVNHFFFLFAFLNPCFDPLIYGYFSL
Procedure, shortened: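 Fluorescence kinetics (480 nm excitation, 540 nm emission; 3 min, 1 s steps) report calcium mobilisation in human GnRHR-HEK293 cells in agonist mode. Dye incubation: 1 h, 37 C.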

[4] = molecular target: KiSS-1 receptor (Homo sapiens) (UniProt Q969F8); assay: Human kisspeptin (KISS1R) small molecule agonists, calcium flux assay in KISS1R-HEK293 cells (AID 1920064; active = well fitted curve in the direction sought with a large enough effect in the repeat runs; an effect the other way counts as inactive or inconclusive)
Chain of KiSS-1 receptor (Homo sapiens) (Q969F8 whole entry, looked up): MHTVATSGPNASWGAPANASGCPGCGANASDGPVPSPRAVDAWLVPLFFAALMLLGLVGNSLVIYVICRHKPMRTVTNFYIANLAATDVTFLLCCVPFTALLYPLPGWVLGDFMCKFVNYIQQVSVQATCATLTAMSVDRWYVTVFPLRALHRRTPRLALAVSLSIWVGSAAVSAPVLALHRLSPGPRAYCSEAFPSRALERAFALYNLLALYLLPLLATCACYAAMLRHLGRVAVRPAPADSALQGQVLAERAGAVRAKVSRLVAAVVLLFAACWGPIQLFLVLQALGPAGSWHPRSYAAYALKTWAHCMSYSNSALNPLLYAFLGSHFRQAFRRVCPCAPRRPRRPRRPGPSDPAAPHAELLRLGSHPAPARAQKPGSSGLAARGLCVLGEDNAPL
Procedure, shortened: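 Measures KISS1R agonism through calcium-sensitive dye fluorescence in stably transfected HEK293 cells, read for 3 min after pin-tool compound delivery; 15-point titrations in triplicate.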

[5] = G protein-coupled receptor (GPCR) small molecule agonists, calcium flux assay: HEK293 wild type cell line counter screen (AID 1920065)
Procedure, shortened: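 Readout: fluorescence at 480 nm excitation/540 nm emission, sampled at 1 s intervals for 3 min. Cells had been cultured 18 h, then dye-loaded 1 h at 37 C before compound or ATP addition.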

[6] = p53 small molecule agonists, cell-based qHTS assay with human liver microsomes (AID 1963577);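 also: p53 response element beta-lactamase reporter cells with liver microsomes plus NADPH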
Procedure, shortened: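 With metabolic activation: human liver microsomes (0.5 mg/mL final) plus NADPH (0.5 mg/mL final) added alongside compounds to p53RE-bla cells; 16 h 37 C exposure; beta-lactamase read by LiveBLAzer fluorescence.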

[7] = p53 small molecule agonists, cell-based qHTS assay with rat liver microsomes (AID 1963578)
Procedure, shortened: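 Metabolic activation by rat liver microsomes and NADPH, each 0.5 mg/mL final, added right after compounds to p53RE-bla reporter cells (4,000/well, plated 5 h earlier). 16 h at 37 C, then LiveBLAzer substrate for 2 h at room temperature in the dark; fluorescence read-out.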

[8] = p53 small molecule agonists, cell-based qHTS assay with human liver microsomes: qHTS cell viability counter screen (AID 1963579); also: nearly all actives have a fitted effect of over 45% in size
Procedure, shortened: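 Metabolic activation used human liver microsomes and NADPH, both 0.5 mg/mL final, over 16 hours at 37 C on p53RE-bla cells (4,000/well). Cytotoxicity measured by CellTiter-Glo luminescence, 30 min at room temperature.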

[9] = p53 small molecule agonists, cell-based qHTS assay with rat liver microsomes: qHTS cell viability counter screen (AID 1963580); also: nearly all actives have a fitted effect of over 45% in size
Procedure, shortened: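 Viability is assessed in parallel with the p53 reporter read: HCT-116 p53RE-bla cells receive compounds plus rat microsomes and NADPH (0.5 mg/mL final apiece), incubate 16 h at 37 C, and then CellTiter-Glo luminescence is recorded.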

[10] = p53 small molecule agonists, cell-based qHTS assay: qHTS cell viability counter screen (AID 1963581); also: nearly all actives have a fitted effect of over 45% in size
Procedure, shortened: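 In the same plates used for the p53 bla reporter, HCT-116 cells given compounds for 16 h at 37 C received CellTiter-Glo; luminescence was recorded 30 min later at room temperature.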

[11] = p53 small molecule agonists, cell-based qHTS assay (AID 1963582; active = well fitted activation curve with a large enough effect in the signal ratio in the repeat runs, not every such curve was filed as active; the % refers to the signal ratio)
Procedure, shortened: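 Compounds are pin-transferred in DMSO onto p53RE-bla cells and incubated 16 h at 37 C. The B/G FRET beta-lactamase substrate is then applied for 2 h at RT and fluorescence recorded.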

[12] = molecular target: Muscarinic acetylcholine receptor M1 (Homo sapiens) (UniProt P11229); assay: Cholinergic receptor muscarinic 1 (CHRM1) small molecule antagonists, cell-based qHTS assay (AID 1963588); also: nearly all actives have a fitted effect of over 40% in size
Chain of Muscarinic acetylcholine receptor M1 (Homo sapiens) (P11229 whole entry, looked up): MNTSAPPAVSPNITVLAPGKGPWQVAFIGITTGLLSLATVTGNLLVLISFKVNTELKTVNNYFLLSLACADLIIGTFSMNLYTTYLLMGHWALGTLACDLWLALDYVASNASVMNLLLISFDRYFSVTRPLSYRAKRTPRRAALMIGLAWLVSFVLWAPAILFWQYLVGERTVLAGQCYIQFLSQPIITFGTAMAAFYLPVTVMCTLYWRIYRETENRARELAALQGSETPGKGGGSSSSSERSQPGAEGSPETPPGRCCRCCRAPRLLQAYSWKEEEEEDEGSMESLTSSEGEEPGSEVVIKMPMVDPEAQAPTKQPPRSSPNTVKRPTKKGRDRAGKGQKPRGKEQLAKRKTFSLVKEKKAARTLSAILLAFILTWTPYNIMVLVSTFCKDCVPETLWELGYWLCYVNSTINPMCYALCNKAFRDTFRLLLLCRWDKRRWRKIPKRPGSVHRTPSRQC
Procedure, shortened: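 CHRM1-CHO calcium-flux assay, antagonist mode. Cells were seeded 18 h, dye-loaded 1 h at 37 C and given compound for 5 min at RT, then acetylcholine was added at 50nM. FDSS fluorescence was read 3 min; 15 concentrations, three runs.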

[13] = molecular target: Muscarinic acetylcholine receptor M1 (Homo sapiens) (UniProt P11229); assay: Cholinergic receptor muscarinic 1 (CHRM1) small molecule agonists, cell-based qHTS assay (AID 1963589); also: nearly all actives have a fitted effect of over 35% in size
Procedure, shortened: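 Each compound was tested at 15 concentrations across three independent runs on dye-loaded CHO cells stably expressing human CHRM1, reading intracellular calcium fluorescence kinetically at 1 sec intervals.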

[14] = cAMP Responsive Elements (CRE) small molecule agonists, cell-based qHTS assay (AID 1963590)
Procedure, shortened: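 Cell line: CRE-bla HEK 293T; medium DMEM/10% dialyzed FBS/0.1 mM NEAA/1 mM pyruvate/25 mM HEPES; 3 h compound exposure; beta-lactamase FRET readout after 2 h substrate loading at RT.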

[15] = cAMP Responsive Elements (CRE) small molecule antagonists, cell-based qHTS assay (AID 1963591; active = well fitted inhibition curve with a large enough effect in the signal ratio in the repeat runs, not every such curve was filed as active; the % refers to the signal ratio)
Procedure, shortened: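 Inhibition of NKH477-driven (0.25 uM final) CRE-beta-lactamase signal in HEK293T cells, 3 h compound exposure at 37 °C, detected by FRET substrate fluorescence.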

[16] = molecular target: Beta-2 adrenergic receptor (Homo sapiens) (UniProt P07550); assay: Adrenergic beta2 receptor (ADRB2) small molecule antagonists, cell-based qHTS assay (AID 1963592); also: series mostly up to about 92 µM; nearly all actives have a fitted effect of over 50% in size
Chain of Beta-2 adrenergic receptor (Homo sapiens) (P07550 whole entry, looked up): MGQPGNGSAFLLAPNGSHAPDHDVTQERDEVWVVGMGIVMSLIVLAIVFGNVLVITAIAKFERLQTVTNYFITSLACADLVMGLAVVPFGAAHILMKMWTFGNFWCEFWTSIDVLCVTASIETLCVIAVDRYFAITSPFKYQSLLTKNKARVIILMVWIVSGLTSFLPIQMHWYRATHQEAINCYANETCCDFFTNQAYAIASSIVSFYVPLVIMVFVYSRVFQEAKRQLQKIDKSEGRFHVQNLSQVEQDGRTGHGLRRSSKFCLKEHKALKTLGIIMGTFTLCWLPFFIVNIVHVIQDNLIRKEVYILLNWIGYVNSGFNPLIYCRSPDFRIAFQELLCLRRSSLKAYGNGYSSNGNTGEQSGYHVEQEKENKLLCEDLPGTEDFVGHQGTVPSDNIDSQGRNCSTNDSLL
Procedure, shortened: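 Cells (CHO, stable ADRB2 overexpression) incubated 18-20hr at 37C; compounds added from DMSO; agonist mix (1nM isoproterenol, 100uM IBMX, 25uM Ro-20-1724) added; 0.5hr RT; d2-cAMP and anti-cAMP-cryptate added; 1hr RT; 665/615 nm read.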

[17] = molecular target: D(2) dopamine receptor (Homo sapiens) (UniProt P14416); assay: Dopamine D2 receptor (DRD2) small molecule agonists, cell-based qHTS assay (AID 1963594); also: nearly all actives have a fitted effect of over 35% in size
Chain of D(2) dopamine receptor (Homo sapiens) (P14416 whole entry, looked up): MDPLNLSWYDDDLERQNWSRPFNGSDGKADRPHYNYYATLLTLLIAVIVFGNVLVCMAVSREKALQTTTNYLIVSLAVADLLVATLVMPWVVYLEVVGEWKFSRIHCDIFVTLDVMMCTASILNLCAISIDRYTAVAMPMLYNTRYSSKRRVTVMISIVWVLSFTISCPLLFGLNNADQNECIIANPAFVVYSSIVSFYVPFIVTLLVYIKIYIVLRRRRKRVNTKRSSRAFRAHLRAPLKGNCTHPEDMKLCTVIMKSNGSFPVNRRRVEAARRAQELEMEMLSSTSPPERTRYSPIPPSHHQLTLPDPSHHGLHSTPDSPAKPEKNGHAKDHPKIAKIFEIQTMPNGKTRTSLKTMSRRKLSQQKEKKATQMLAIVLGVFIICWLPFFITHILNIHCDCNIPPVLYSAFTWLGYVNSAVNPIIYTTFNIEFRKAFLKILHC
Procedure, shortened: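 HEK293 cells stably expressing human DRD2, pre-treated with PDE inhibitor Ro20-1724 (0.1 mM final) and compound 10 min at room temperature, then stimulated with NKH477 (200nM […]) for 30 min. cAMP read by HTRF (665/620 nm).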

[18] = molecular target: D(2) dopamine receptor (Homo sapiens) (UniProt P14416); assay: Dopamine D2 receptor (DRD2) small molecule antagonists, cell-based qHTS assay (AID 1963595; active = well fitted inhibition curve with a large enough effect in the signal ratio in the repeat runs, with a control signal flat; the % refers to the signal ratio)
Procedure, shortened: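 HEK293 cells stably expressing DRD2, preincubated with 0.1 mM Ro20-1724 and compounds 10 min, were stimulated with 200 nM NKH477 plus 12 nM quinpirole for 30 min at room temperature; cAMP measured by HTRF (665/620 nm).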

[19] = molecular target: 5-hydroxytryptamine receptor 2A (Homo sapiens) (UniProt P28223); assay: 5-hydroxytryptamine receptor 2A (HTR2A) small molecule agonists, cell-based qHTS assay (AID 1963587); also: nearly all actives have a fitted effect of over 30% in size
Chain of 5-hydroxytryptamine receptor 2A (Homo sapiens) (P28223 whole entry, looked up): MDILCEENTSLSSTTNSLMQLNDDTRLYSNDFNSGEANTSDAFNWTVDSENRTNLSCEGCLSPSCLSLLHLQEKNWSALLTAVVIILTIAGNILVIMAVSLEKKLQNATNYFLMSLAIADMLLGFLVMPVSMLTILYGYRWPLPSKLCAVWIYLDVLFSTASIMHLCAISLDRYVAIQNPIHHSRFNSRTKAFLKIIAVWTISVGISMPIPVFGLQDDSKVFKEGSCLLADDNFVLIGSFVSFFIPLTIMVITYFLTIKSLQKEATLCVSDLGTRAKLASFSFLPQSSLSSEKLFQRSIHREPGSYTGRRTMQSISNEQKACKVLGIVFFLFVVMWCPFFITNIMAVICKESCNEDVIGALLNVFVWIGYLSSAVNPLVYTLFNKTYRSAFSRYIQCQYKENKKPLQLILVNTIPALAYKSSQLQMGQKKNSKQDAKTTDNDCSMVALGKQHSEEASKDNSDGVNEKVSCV
Procedure, shortened: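 CHO cells stably expressing human HTR2A, plated 18 h, loaded with calcium dye 1 h at 37 C. Agonist mode: compounds added and intracellular calcium fluorescence recorded kinetically for 2 min at 1 sec intervals.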

[20] = molecular target: 5-hydroxytryptamine receptor 2A (Homo sapiens) (UniProt P28223); assay: 5-hydroxytryptamine receptor 2A (HTR2A) small molecule antagonists, cell-based qHTS assay (AID 1963586); also: nearly all actives have a fitted effect of over 45% in size
Procedure, shortened: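 Antagonist-mode intracellular calcium assay: DOI (4 nM) added after 5 min compound pre-incubation at room temperature to dye-loaded HTR2A-CHO cells. Fluorescence followed for 3 min, sampled every second.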

Compound: ClC=C(Cl)Cl
- Potency [1]: inactive
- Potency [2]: inactive
- Potency [3]: inactive
- Potency [4]: inactive
- Potency [5]: inactive
- Potency [6]: inactive
- Potency [7]: inactive
- Potency [8]: inactive
- Potency [9]: inactive
- Potency [10]: inactive
- Potency [11]: inactive
- Potency [12]: inactive
- Potency [13]: inactive
- Potency [14]: inactive
- Potency [15]: inactive
- Potency [16]: inactive
- Potency [17]: inactive
- Potency [18]: inactive

Compound: [As]#[In]
- Potency [1]: inactive
- Potency [2]: inactive
- Potency [3]: inactive
- Potency [4]: inactive
- Potency [5]: inactive
- Potency [6]: inactive
- Potency [7]: inactive
- Potency [8]: inactive
- Potency [9]: inactive
- Potency [10]: inactive
- Potency [11]: inactive
- Potency [19]: inactive
- Potency [12]: inactive
- Potency [13]: inactive
- Potency [14]: inactive
- Potency [15]: inactive
- Potency [16]: inactive
- Potency [17]: inactive
- Potency [18]: inactive

Compound: O=[N+]([O-])c1ccc(CCl)cc1
- Potency [1]: inactive
- Potency [2]: 60.1 µM (active)
- Potency [3]: inactive
- Potency [4]: inactive
- Potency [5]: inactive
- Potency [6]: inactive
- Potency [7]: inactive
- Potency [8]: inactive
- Potency [9]: inactive
- Potency [10]: inactive
- Potency [11]: inactive
- Potency [19]: inactive
- Potency [12]: inactive
- Potency [13]: inactive
- Potency [14]: inactive
- Potency [15]: inactive
- Potency [16]: inactive
- Potency [17]: inactive
- Potency [18]: inactive

Compound: CCCC[P+](CC)(CCCC)CCCC (tested in a mixture with another compound)
- Potency [1]: inactive
- Potency [2]: inactive
- Potency [3]: inactive
- Potency [4]: inactive
- Potency [5]: inactive
- Potency [6]: inactive
- Potency [7]: inactive
- Potency [8]: inactive
- Potency [9]: inactive
- Potency [10]: inactive
- Potency [11]: inactive
- Potency [19]: inactive
- Potency [12]: inactive
- Potency [13]: inactive
- Potency [15]: inactive
- Potency [16]: inactive
- Potency [17]: inactive
- Potency [18]: inactive

Compound: O=S1(=O)OCCO1
- Potency [1]: inactive
- Potency [2]: inactive
- Potency [3]: inactive
- Potency [4]: inactive
- Potency [5]: inactive
- Potency [6]: inactive
- Potency [7]: inactive
- Potency [8]: inactive
- Potency [9]: inactive
- Potency [10]: inactive
- Potency [11]: inactive
- Potency [19]: inactive
- Potency [12]: inactive
- Potency [13]: inactive
- Potency [14]: inactive
- Potency [16]: inactive
- Potency [18]: inactive

Compound: O=NN(CCO)CCO
- Potency [1]: inactive
- Potency [2]: inactive
- Potency [3]: inactive
- Potency [4]: inactive
- Potency [5]: inactive
- Potency [6]: inactive
- Potency [7]: inactive
- Potency [8]: inactive
- Potency [9]: inactive
- Potency [10]: inactive
- Potency [11]: inactive
- Potency [19]: inactive
- Potency [12]: inactive
- Potency [13]: inactive
- Potency [14]: inactive
- Potency [15]: inactive
- Potency [16]: inactive
- Potency [17]: inactive
- Potency [18]: inactive

Compound: ClCCCCl
- Potency [1]: inactive
- Potency [2]: inactive
- Potency [3]: inactive
- Potency [4]: inactive
- Potency [5]: inactive
- Potency [6]: inactive
- Potency [7]: inactive
- Potency [8]: inactive
- Potency [9]: inactive
- Potency [10]: inactive
- Potency [11]: inactive
- Potency [20]: inactive
- Potency [13]: inactive
- Potency [14]: inactive
- Potency [15]: inactive
- Potency [16]: inactive
- Potency [18]: inactive
